High-throughput results from PubChem.
IL1B secr inh: qHTS for Inhibitors of Inflammasome Signaling: IL-1-beta AlphaLISA Primary Screen; THP-1 LPS/ATP IL-1B secretion, AlphaLISA, 16 h; hits give low values; activity change, % at 57.5 µM; 4.7% of 360,000 active; AID 743279, 2014; in the data active = activity change below about -50%; inconclusive = mostly about -30% to -49%
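THP-1 cells pretreated 1 hr with compounds (up to 57.5 uM final), then stimulated with LPS (250 ng/mL final) plus ATP (1.25 mM final); secreted IL-1B measured by AlphaLISA after 16 hr, decreased signal indicating inhibition.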
KB-3-1 cytotox: qHTS assay for MDR1-selective chemotherapeutics: Primary screen using the parental adenocarcinoma cell KB-3-1; KB-3-1 viability, CellTiter-Glo ATP luminescence, 72 h; 1.4% of 400,000 active; Potency, µM (titrated, usually from 46.1 µM), most hits filed as cytotoxic; note: nearly all actives have a fitted effect of over 60% in size
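Cytotoxicity in the drug-sensitive parental line KB-3-1 was scored as loss of CellTiter-Glo luminescence following 72 h incubation with compound. Values come from curve fitting of normalized concentration-response data.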
KB-V1 cytotox: qHTS assay for MDR1-selective chemotherapeutics: Primary screen using the drug-selected MDR subline cells KB-V1 | KB-V1 MDR cells viability, CellTiter-Glo, 72 h | Potency, µM (series often up to 46.1 µM), actives largely listed as cytotoxic | 3.4% of 400,000 active | AID 1347076, 2019; note: nearly all actives have a fitted effect of over 60% in size
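Compound-treated KB-V1 multidrug-resistant cells, 72 h, 37 degrees C; viability by CellTiter-Glo. Fitted qHTS curves give the values.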
MCF10A rereplic: A quantitative high throughput screen for small molecules that induce DNA re-replication in MCF 10a normal breast cells; 2.9% of 350,000 active; MCF 10A DNA re-replication, Hoechst nuclear intensity, 48 h; Potency, µM (doses to about 46.1 µM), hits mostly activators; AID 624296, 2012; note: nearly all actives have a fitted effect of over 50% in size
SW480 rereplic: A quantitative high throughput screen for small molecules that induce DNA re-replication in SW480 colon adenocarcinoma cells. SW480 DNA re-replication, Hoechst DNA content imaging, 48 h. Potency, µM (highest dose often 46.1 µM), hits mostly activators. 1.8% of 340,000 active; note: nearly all actives have a fitted effect of over 55% in size
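SW480 cells exposed to compounds for 48 hr at 37 C, 5% CO2, then Hoechst-stained 40 min. Nuclear DNA content imaged by fluorescence scanning (405 nm excitation, 500-530 nm emission); re-replication scored as increased high-intensity nuclei.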
Of the large screens only hits and unclear results are named; the others gave an inactive call; ! = not confirmed by another sample. Shown are actives, neighbours in structure and some others; about 9.9% of the full set was active somewhere. Unless noted, calls come from the whole dose curve; as a rule, active = well fitted curve in the direction sought with a large enough effect; inconclusive = small, poorly fitted or top-dose-only effect, or another doubt; inactive = no such curve, though single readings can be large; an effect the other way counts as inactive or inconclusive.

COc1cc(OC)c(C=NNC(=S)NC23CC4CC(CC(C4)C2)C3)c(OC)c1	KB-V1 cytotox 5.17µM, MCF10A rereplic inconclusive, SW480 rereplic inconclusive
COc1cccc(OC)c1OCCN1CCN(C(c2ccccc2)c2ccccc2)CC1	IL1B secr inh -53, MCF10A rereplic inconclusive
CN(C)CCNCCCNc1c2ccccc2nc2cccc([N+](=O)[O-])c12	IL1B secr inh inconclusive, KB-3-1 cytotox 0.016µM, MCF10A rereplic inconclusive, SW480 rereplic inconclusive
COc1ccc(N2C3=C(CC4=C2CC(C)(C)CC4=O)C(=O)CC(C)(C)C3)cc1	IL1B secr inh -102, KB-3-1 cytotox inconclusive
O=C(O)CCCC(=O)N1N=C(c2ccccc2)CC1c1cccs1 (stereo not given)	none
CCOC(=O)c1sc2nc3c(SCCC(=O)O)cc(C(=O)c4cc(OC)ccc4O)cn3c(=O)c2c1C	MCF10A rereplic inconclusive, SW480 rereplic 2.6µM
COc1ccccc1CNc1nc(NCc2ccc(C(C)C)cc2)c2sccc2n1	IL1B secr inh -83.2, KB-3-1 cytotox inconclusive, KB-V1 cytotox inconclusive (no result: MCF10A rereplic, SW480 rereplic)
CCCC(=O)N1CCN(c2ccc(NC(=O)c3ccc(Br)o3)cc2)CC1	IL1B secr inh inconclusive
Cc1ccc(C(NC(=O)NC(C)c2ccccc2)C(Cl)(Cl)Cl)cc1F (stereo not given)	IL1B secr inh -62, KB-3-1 cytotox inconclusive, KB-V1 cytotox 21µM, MCF10A rereplic 15µM, SW480 rereplic inconclusive
Cc1ccc2c(c1)c1ncnc(N3CCN(c4ccccc4)CC3)c1n2C	KB-V1 cytotox inconclusive, MCF10A rereplic inconclusive
Nc1ncncc1-c1ccc2ccccc2c1	IL1B secr inh inconclusive
CCN(c1ccccc1)S(=O)(=O)c1ccc(C(=O)Oc2ccc(C(C)=O)cc2)cc1	none
Cc1cc(C)nc(Sc2ccc3nnc(C(F)(F)C(F)(F)C(F)(F)F)n3n2)n1	IL1B secr inh inconclusive, MCF10A rereplic inconclusive, SW480 rereplic 14.6µM
Cc1cc(/C([O-])=C(/C(=S)Nc2ccccc2)[n+]2ccccc2)c(C)n1-c1ccccc1	none
O=C(NCC(c1ccco1)N1CCCC1)c1cc(S(=O)(=O)N2CCOCC2)ccc1Cl (stereo not given)	none
O=C(c1ccc(Cl)cc1)N1CCN(c2ccnc3cc(Cl)ccc23)CC1	IL1B secr inh -92, KB-3-1 cytotox inconclusive, KB-V1 cytotox inconclusive
CN(C)CCCNC(=O)c1cc(C(=O)c2ccccc2)c[nH]1	none
CCC(CC)C(=O)Oc1c(Sc2ccccc2[N+](=O)[O-])c(C)nn1C(C)(C)C	KB-V1 cytotox 14.6µM
COc1cccc2[nH]c3ccccc3c(=O)c12	MCF10A rereplic inconclusive, SW480 rereplic inconclusive
CCn1cc(C(=O)NCCCN(C)c2ccccc2)c(=O)c2cc(S(=O)(=O)N(C)C)ccc21	none
COc1ccccc1CNc1nc(Nc2ccccc2OC)c2sccc2n1	none (no result: MCF10A rereplic, SW480 rereplic)
CCOc1cc(CNCc2cccnc2)ccc1OCC(=O)NC(C)(C)C	none
C=CCn1c(COc2ccc(F)cc2)nnc1SCC(=O)c1c[nH]c2c(CC)cccc12	KB-V1 cytotox 13µM
Clc1ccc(C2Nc3cccc4cccc(c34)N2)c(Cl)c1	KB-3-1 cytotox inconclusive, SW480 rereplic inconclusive
Cn1nc(C2CC2)cc1NC(=O)C1(C)CCN1C(=O)CCc1ccccc1 (stereo not given)	none (no result: MCF10A rereplic, SW480 rereplic)
Cc1ccc(NC(=O)CN(C)C(=O)c2cc(S(=O)(=O)N(C)C)ccc2N2CCCC2)cc1	none
COCC(C)N1C(=O)Cc2c1nc(N)c1c(N)nc(N3CCN(c4ccccc4F)CC3)c(C#N)c21 (stereo not given)	IL1B secr inh inconclusive, KB-3-1 cytotox inconclusive, KB-V1 cytotox inconclusive, MCF10A rereplic 12µM, SW480 rereplic inconclusive
COc1ccc2cc3[n+](cc2c1OC)CCc1cc2c(cc1-3)OCO2	IL1B secr inh inconclusive, KB-3-1 cytotox 7.31µM!
O=C(CSc1nnc(CNC(=O)c2ccco2)o1)c1ccc(Cl)cc1	IL1B secr inh -106, SW480 rereplic inconclusive
O=C(Nc1ccccc1)Nc1ccc2ncoc2c1	IL1B secr inh -63
Cc1cccc(NC(=O)c2cc3ccccc3o2)c1	KB-3-1 cytotox inconclusive
O=C(CCNS(=O)(=O)c1ccc2ccccc2c1)NCCOc1ccccc1	none
COc1ccc(Cc2[nH]n3c(=O)cc(C)nc3c2-c2ccccc2)cc1	KB-3-1 cytotox inconclusive, MCF10A rereplic inconclusive, SW480 rereplic inconclusive
CCOC(=O)N1CCC(NS(=O)(=O)c2cc(C(=O)OC)n(C)c2)CC1	KB-V1 cytotox inconclusive
Cc1cccc(NC(=S)N(Cc2cccs2)Cc2cc3cc(C)cc(C)c3[nH]c2=O)c1	KB-3-1 cytotox inconclusive, KB-V1 cytotox 21µM
CS(=O)(=O)Nc1ccc(-c2cc(/C=C3\SC(N)=NC3=O)c[nH]c2=O)cc1	none
FC(F)(Cl)c1nnc2ccc(Cl)nn12	KB-3-1 cytotox 6.5µM, KB-V1 cytotox inconclusive, MCF10A rereplic inconclusive, SW480 rereplic inconclusive
CC1(C(=O)NS(=O)(=O)c2ccccc2OC(F)(F)F)CCN1C(=O)c1ccco1 (stereo not given)	none (no result: MCF10A rereplic, SW480 rereplic)
CCCn1nc(NC(=O)c2cccs2)c2cc3cccc(C)c3nc21	MCF10A rereplic 21µM, SW480 rereplic inconclusive
CCOC(=O)c1c(NC(=O)c2nn(CC)cc2Br)c(C#N)nn1-c1ccccc1	KB-V1 cytotox 16µM
Cc1cc(C)n2c(SCC(=O)N(C)C3CCCCC3)nnc2n1	none
CCC(C)NC(=O)NCc1ccccc1F (stereo not given)	none
Cc1cc(C(=O)N/N=C/c2cc([N+](=O)[O-])ccc2O)c2ccccc2n1	KB-V1 cytotox inconclusive, SW480 rereplic 16.4µM
Cc1c(C(=O)OCCOc2ccccc2)[nH]c2c1C(=O)CCC2	IL1B secr inh inconclusive, KB-V1 cytotox 12µM, MCF10A rereplic inconclusive
N#Cc1nc(N2CCCC2)nc(N(c2ccccc2)c2ccccc2)n1	none (no result: IL1B secr inh, MCF10A rereplic, SW480 rereplic)
COC(=O)c1nn(-c2ccc(OC)cc2)c(=O)cc1NN	KB-V1 cytotox inconclusive
O=C(/C=C/c1cccc(Cl)c1)Nc1cccc([S+](=O)([O-])Nc2ccccc2F)c1	none (no result: IL1B secr inh, MCF10A rereplic, SW480 rereplic)
Cc1ccc(-c2c3c(=O)n(C)c(=O)n(C)c3c3c(C)nc4ccccc4n23)cc1	none (no result: IL1B secr inh, MCF10A rereplic, SW480 rereplic)
C=CCN1C(c2ccc(Br)cc2)=CS/C1=C(/C#N)c1nnc(N2CCOCC2)n1-c1ccccc1	KB-V1 cytotox inconclusive, SW480 rereplic inconclusive
N#C/C(=C/c1ccc(-c2ccc(Br)cc2)o1)C(=O)NC1CCCCC1	IL1B secr inh -55, MCF10A rereplic 18µM, SW480 rereplic inconclusive
COC(=O)c1ccc(/C=C/c2c(-c3ccsc3)sc3ccccc23)cc1	KB-3-1 cytotox inconclusive, MCF10A rereplic 16µM, SW480 rereplic 4.1µM
CCOc1ccc(N(C(C)C(=O)N2CCOCC2)S(C)(=O)=O)cc1 (stereo not given)	none
CCN(CC)S(=O)(=O)c1ccc(N2CCOCC2)c(NC(=O)c2nn(C(C)C)c(=O)c3ccccc23)c1	KB-V1 cytotox inconclusive (no result: MCF10A rereplic, SW480 rereplic)
